Experimental findings from PubChem BioAssay AID2546 (National Center for Advancing Translational Sciences (NCATS), 2010) are described below.

In all, about 310,000 compounds went through this assay and about 11,000 (3.5%) were called active. Another 8% or so got no clear call; they are omitted. The full list was thinned out, with actives kept by preference. Unmarked numbers belong to inactive results. The call rests on the fitted dose curve; in most records, active means well fitted inhibition curve with a large enough effect; inconclusive means small, poorly fitted or top-dose-only effect, or effect the other way; inactive means flat fitted curve, though single readings scatter.
On the % scale 0 is the no-effect control and ±100 the full control effect; potency means the concentration at half of the fitted maximal effect.

The nature of the test: VP16 counterscreen qHTS for inhibitors of ROR gamma transcriptional activity. Further: nearly all actives have a fitted effect of over 50% in size. The settings on record: Drosophila S2 Gal4-VP16 UAS-luciferase, luminescence, 20 h; series mostly up to 53.6 µM; activity, negative = inhibition: at the top concentration. The source says:
NIH Molecular Libraries Probe Production Network [MLPCN]
NIH Chemical Genomics Center [NCGC]
Assay Provider: Dan Littman, New York University
The retinoic acid-related orphan receptor (ROR) gamma is a transcription factor that has a central role in the differentiation of Th17 cells, a subset of T helper cells that secrete the inflammatory cytokines IL-17, IL-17F, and IL-22. Th17 cells have been implicated in graft versus host disease, autoimmune disease and asthma. ROR gamma is induced in naive T helper cells in the presence of TGF-beta combined with IL-6, IL-21, or IL-23, and thereafter directs the expression of the Th17 lineage cytokines. To identify nonspecific inhibitors, a Drosophila Schneider cell line was stably transfected with two vectors: a gene expressing a fusion of the Gal4 DNA binding domain and VP16 transactivation domain under the control of the metallothionine promoter and a Photinus luciferase reporter regulated by the Gal4 binding site enhancer, UAS. […] Small molecule inhibitors that inhibit components common to the RORgt and VP16 assays, such as the Gal4 DNA binding domain or the UAS luciferase reporter, will be active in both assays and thus scored as nonspecific.
For screening, 600 cells in 4 uL/well were dispensed into white solid 1536-well plates (Grenier) using a solenoid-based dispenser. Following transfer of 23 nL compound or DMSO vehicle by a pin tool, the plates were incubated 1 hr at ambient temperature, and 1 uL/well copper sulfate (700 uM final concentration) was added. The plates were centrifuged 15 s at 1000 RPM and incubated 20 hr at ambient temperature. After addition of 1.5 uL Photinus luciferase detection reagent, the plates were incubated 10 min at ambient temperature and then read by a ViewLux (Perkin Elmer) to detect luminescence.
(In general: Counterscreens check selectivity or assay interference.)
Consider `CSc1sc(C(=O)NNC(=O)c2ccc(Cl)cc2)c2c1C=CCC2`, for which the “activity, negative = inhibition” value was 4.81%. Consider `O=C(Cc1ccccc1)N1N=C(c2ccncc2)CC1(O)C(F)(F)F` (stereo not given), for which the “activity, negative = inhibition” value is -3.57%. Take `Brc1cc(/C=N/n2cnnc2)oc1Br`: the “activity, negative = inhibition” value is -2.44%.

With `COc1ccc(CCNC(=O)Cc2ccc(C)cc2)cc1OC`, the “activity, negative = inhibition” value is -26%.

As for `COc1cc(NC(=O)CSc2ccc(-c3cccnc3)nn2)cc(OC)c1`, the “activity, negative = inhibition” value is -0.546%. Still for that read-out and setting: next, `COc1cc(C)c(C)cc1S(=O)(=O)N1CCCc2ccccc21`: -8.46%. With `COc1ccccc1NC(=O)/C=C/C(N)=O`, the Potency was 4.47 µM (active). On to `Cn1c(C(=O)N2CCCC(C(=O)NCc3ccccc3)C2)cc2sccc21` (stereo not given), for which the “activity, negative = inhibition” value was 0.53%. For `Cc1cccc(OC(C)C(=O)N2CCc3ccccc3C2)c1` (stereo not given), the “activity, negative = inhibition” value is -5.71%. On to `COc1ccc(CS(=O)/C(Cl)=C(/Cl)C(=O)Nc2ccc(OC)nc2)cc1` (stereo not given), for which the Potency is 3.98 µM (active). Regarding `CC(C)CCNc1nc(N2CCCC2)c2c(c1C#N)CCN(C)C2`, the Potency is 11.2 µM (active).

Consider `COC(C(=O)Nc1ccc(C(C)=O)cc1)c1ccccc1` (stereo not given), for which the “activity, negative = inhibition” value is 16.9%. In the case of `Cc1ccc(C2=C/C(=C\c3cccnc3)C(=O)O2)cc1`, the “activity, negative = inhibition” value is -8.91%. `CC(C)CC(=O)c1c[nH]c(C(=O)NCc2ccccc2)c1`: the “activity, negative = inhibition” value is -0.114%. Regarding `Cc1cccn2c(=O)c3cc(C(=O)NCC4CCCO4)c(=N)n(Cc4ccc(F)cc4)c3nc12` (stereo not given), the “activity, negative = inhibition” value is -5.22%.

With `O=C(Nc1ccc(N2CCN(C(=O)c3ccccc3)CC2)c(Cl)c1)c1cccnc1`, the Potency is 17.8 µM (active). In the case of `CC(NC(=S)Nc1ccccc1)C1COc2ccccc2O1` (stereo not given), the Potency is 5.01 µM (active).

On to `Cc1cccc(N2C(=O)N3[C@H](c4ccc(F)cc4)[C@@H]4C(=O)N(C5CCCCC5)C(=O)[C@@H]4[C@]3(Cc3ccccc3)C2=O)c1`, for which the “activity, negative = inhibition” value is -4.63%. Still for that read-out and setting: for `COc1ccccc1OCCCC(=O)Nc1ccc2c(c1)OCCO2` the value was 14.8%.

Take `Clc1ccc(C2CC(c3cccs3)n3ncnc3N2)cc1Cl` (stereo not given): the Potency was 17.8 µM (active). Regarding `FC(F)(F)c1nc2ccccc2nc1N/N=C/c1ccc(Cl)cc1`, the Potency was 10 µM (active).

Take `CCc1cccc(C)c1N1C(=O)CN(Cc2ccccc2)C1=S`: the “activity, negative = inhibition” value was -3.99%.

In the case of `Cc1cccc(NC(=S)N2CCC(O)CC2)c1C`, the “activity, negative = inhibition” value was -7.46%.

`Cn1c(=O)c2c(nc(NCc3ccccc3)n2CC(N)=O)n(C)c1=O`: the “activity, negative = inhibition” value is -1.04%. Still for that read-out and setting: next, `Fc1ccccc1Cn1cnc(NC(=S)NCCc2ccccc2)n1`: 0.0945%. Turning to `O=C(Nc1cccc(C(F)(F)F)c1)c1cc(Br)cc(Br)c1O`, the Potency is 4.47 µM (active). As for `CC(C)c1ccc(NC(=O)Cn2ncc3ccccc32)cc1`, the “activity, negative = inhibition” value is 2.09%. `CCc1ccc(NC2Nc3cc(C)nn3S2)cc1` (stereo not given): the Potency is 5.01 µM (active). Regarding `N#C/C(C(=S)Nc1ccccc1)=C1/NN=C(N2CCOCC2)N1c1ccccc1`, the Potency was 4.47 µM (active).

Turning to `Cc1ccc(C2CCN(C(=S)Nc3cccc(Cl)c3)C2)cc1` (stereo not given), the Potency is 12.6 µM (active).

With `O=C(c1cc(-c2ccc(O)cc2)on1)N1CCOCC1`, the “activity, negative = inhibition” value was -27.7%. The same measure, in the same setting: for `O=C(CSCc1ccccc1)N1CCc2ccccc21` the value was -18%; for `CCn1ccnc1CN(C)C(=O)c1cc(COc2ccc(Cl)cc2OC)on1`, 6.82%; for `COc1cc(NC(=O)C2=C(C)OCCS2)c(Cl)cc1C(=O)NCCN1CCN(C)CC1`, -7.6%. The same measure, in the same setting: next, `COCCN1CCN(C(=O)c2cc(COc3ccc(F)cc3Cl)on2)CC1`: -13.8%.

Consider `O=C(Nc1ccc(F)cc1)C(=O)c1cn(CC(=O)N2CCOCC2)c2ccccc12`, for which the “activity, negative = inhibition” value was 13.1%. For the compound `Cc1cc(C(=O)NC2CCCc3c2cnn3-c2cccc(C)c2C)c(C)o1` (stereo not given), the “activity, negative = inhibition” value is -96.4%. As for `CC(=O)Nc1ccc(S(=O)(=O)N2CCC(C(=O)NC3CC3)CC2)cc1`, the “activity, negative = inhibition” value is -7.7%.

As for `O=C(COC(=O)c1cccs1)Nc1ccccc1Cl`, the “activity, negative = inhibition” value was 14.2%. `CN1CCN(CCCNC(=O)c2ccc(/C=C3\Oc4ccccc4N(Cc4ccc(Cl)cc4)C3=O)cc2)CC1`: the Potency was 11.2 µM (active). Consider `CC(=O)c1c(C)[nH]c(=S)c(C#N)c1-c1ccc(F)cc1`, for which the “activity, negative = inhibition” value was -8.92%.

As for `CCCCc1nc2cc(C(=O)NCCc3cnn(C)c3)ccc2o1`, the “activity, negative = inhibition” value was -4.88%. On to `Cc1cc(C)nc(S/C=C/C(=O)c2ccccc2)n1`, for which the Potency is 3.55 µM (active). For the compound `COC(=O)CN1C(=O)C(C)(C)Oc2ccc(C(=O)Nc3cccc(OC)c3)cc21`, the “activity, negative = inhibition” value is 3.12%.

Regarding `COc1cccc(NC(=O)C(=O)c2cn(CC(=O)N3CCOCC3)c3ccccc23)c1`, the “activity, negative = inhibition” value is -11.5%. For the compound `Cc1cc(NC(=O)COc2ccc(Cl)cc2Cl)n(CCC#N)n1`, the “activity, negative = inhibition” value is 11.1%.

Take `COc1ccc(C2/C=C\CN(Cc3ccco3)C(C)C(=O)N2Cc2ccc(F)cc2)cc1` (stereo not given): the “activity, negative = inhibition” value is -2.15%. Turning to `Nc1ncc(CN2CCCC(C(=O)Nc3ccc(-c4ccco4)cc3)C2)cn1` (stereo not given), the “activity, negative = inhibition” value is 2.6%. Regarding `COc1ccc(S(=O)(=O)NCCc2cc3ccc(C)c(C)c3[nH]c2=O)cc1`, the “activity, negative = inhibition” value is 6.83%. As to `CCc1ccc(-c2nnn(Cc3nn[nH]n3)n2)cc1`, the “activity, negative = inhibition” value is 1.37%. For the compound `O=C(Nc1ccccc1)OCc1cc(-c2ccc(Cl)cc2)on1`, the “activity, negative = inhibition” value is -8.41%. The same measure, in the same setting: for `CCOC(=O)N1CCN(Cc2nc3cc(NC(=O)CC)ccc3n2CC)CC1` the value was 0.519%; for `COc1ccc(C)cc1NC(=S)N1CCOCC1`, -2.62%; for `COc1ccc(CCNC(=O)CCc2cn(C)c3ccccc23)c(OC)c1`, -3.69%. For the compound `COc1ccccc1C(=O)NC(CCSC)C(=O)NNC(=O)c1csc(N2CCOCC2)n1` (stereo not given), the “activity, negative = inhibition” value was 1.56%. With `O=S(=O)(Cc1cc(Cl)nc(-c2cccnc2)n1)c1ccccc1`, the “activity, negative = inhibition” value was -13.2%. Regarding `Cc1cc(-n2nc(C)cc2C)n2nc(C)c(-c3ccccc3)c2n1`, the “activity, negative = inhibition” value is 7.94%. For the compound `CN(C)c1ccc(-n2cccc2/C=N/n2cnnc2)cc1`, the Potency was 14.1 µM (active).

For the compound `COc1ccc(-c2csc(NC(=O)c3ccc(N4C(=O)CCC4=O)cc3)n2)cc1OC`, the “activity, negative = inhibition” value was -0.532%. Consider `COc1ccc(NC(=O)NNC(=O)COc2cc(C)c(Cl)c(C)c2)c(OC)c1`, for which the “activity, negative = inhibition” value was -14.3%.

Regarding `COc1ccc(OC)c(NC(=O)c2ccc3c(c2)CCN3S(C)(=O)=O)c1`, the “activity, negative = inhibition” value is -1.41%.

As for `CN(C)c1ccc(-c2nnc(-c3cccnc3)o2)cc1`, the “activity, negative = inhibition” value is -28.8%.

`COc1ccc(NC(=O)CCS(=O)(=O)c2cc3c(cc2Cl)NC(=O)CO3)cc1OC`: the “activity, negative = inhibition” value is -4.94%. Regarding `Cc1ccccc1-c1n[nH]c(=S)n1C`, the Potency was 7.94 µM (active). Regarding `O=C(NCCc1cccc(F)c1)C1CCCN(c2nc3ccccc3s2)C1` (stereo not given), the “activity, negative = inhibition” value was 21.4%. On to `O=C(Nc1nc(-c2cccnc2)cs1)c1ccccc1F`, for which the “activity, negative = inhibition” value was 5.72%.

Consider `CNC(=O)C(=O)N/N=C/c1ccccn1`, for which the “activity, negative = inhibition” value was -5.47%. In the case of `Cc1ccc(S(=O)(=O)c2nnn3c2nc(N2CCN(c4ccccn4)CC2)c2ccccc23)cc1`, the “activity, negative = inhibition” value was 3.9%.

In the case of `COc1cccc(-c2nc(CS(=O)CC(=O)NCc3ccc(F)cc3)c(C)o2)c1` (stereo not given), the “activity, negative = inhibition” value is -0.425%. As to `Brc1ccc2ncnc(NCc3cccnc3)c2c1`, the “activity, negative = inhibition” value is 3.99%.
